Assay outcomes from PubChem BioAssay.
Most compounds without a hit are left out; they make up all but 3.4% or so of the library.
SMARCA2 act = increases SMARCA2 function in MMTV reporter cells; 1% of 370,000 active; activation, % at 9.1 µM; AID 652017; MG213 cells, MMTV-luciferase reporter, dexamethasone, overnight; in the data active = activation above about 7.8%;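 note: 0% = vehicle wells and 100% = reference activator wells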
NR2F2 inh = inhibitors of human COUP-TFII (NR2F2) | HEK293T NGFI-A luciferase reporter, luminescence | inhibition, % at 8.6 µM | 0.7% of 370,000 active | AID 686940;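 active = inhibition above a per-plate cutoff, mean inhibition of test wells between control levels plus 3 SD, cut at about 38% in these data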;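 note: cells cotransfected with COUP-TFII expression vector driving the NGFI-A reporter; 0% = median of COUP-TF2 test wells and 100% = reporter-only cells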
Target sequence (P24468 whole entry, looked up): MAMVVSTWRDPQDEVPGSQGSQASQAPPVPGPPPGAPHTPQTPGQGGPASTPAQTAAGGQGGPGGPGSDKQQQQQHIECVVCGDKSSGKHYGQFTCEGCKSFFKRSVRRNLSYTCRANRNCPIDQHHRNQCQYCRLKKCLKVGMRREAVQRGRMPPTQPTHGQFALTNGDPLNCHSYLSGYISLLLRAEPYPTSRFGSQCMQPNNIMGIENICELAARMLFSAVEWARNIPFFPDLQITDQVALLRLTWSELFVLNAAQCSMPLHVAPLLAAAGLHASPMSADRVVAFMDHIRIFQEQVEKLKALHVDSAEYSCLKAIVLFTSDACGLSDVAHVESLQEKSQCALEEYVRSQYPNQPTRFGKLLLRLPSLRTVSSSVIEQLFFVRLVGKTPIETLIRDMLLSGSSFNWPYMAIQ
GalR3 antag = antagonists of human GalR3. 0.44% of 360,000 active. AID 651719. HEK293 GalR3-CNG cAMP membrane potential fluorescence; galR3 body fused to GalR1 C-terminus. O60755. inhibition, % at 3 µM;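 active = inhibition above the screen-wide average plus 3 SD, cut at about 13% in these data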;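 note: forskolin and galanin both at EC90 stimulate the cells; cAMP rise reported by CNG channel membrane potential dye signal; 0% = forskolin plus galanin with DMSO and 100% = forskolin alone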
Target sequence (O60755 1-299 limits assumed): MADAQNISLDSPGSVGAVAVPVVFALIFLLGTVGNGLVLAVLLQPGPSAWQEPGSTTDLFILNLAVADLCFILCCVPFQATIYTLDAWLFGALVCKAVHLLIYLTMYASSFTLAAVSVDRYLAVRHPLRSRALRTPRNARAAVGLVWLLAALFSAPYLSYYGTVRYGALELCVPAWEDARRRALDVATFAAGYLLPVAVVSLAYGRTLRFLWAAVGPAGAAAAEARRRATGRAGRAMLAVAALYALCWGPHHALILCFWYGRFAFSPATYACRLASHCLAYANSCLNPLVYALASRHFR
GAA850 FXN act = activators of GAA850 frataxin (FXN) promoter. HEK293 lucGAA850 FXN promoter luciferase reporter, 24 h; percent of 10 µM SAHA response. activation, % at 6 µM. 0.56% of 360,000 active. AID 540364;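 active = activation above the average of all compounds screened plus 3 SD, cutoff fixed separately per campaign, cut at about 7.5% in these data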;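 note: 0% = DMSO wells and 100% = 10 µM SAHA wells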
Cardio protect = modulators protecting cardiomyocytes from myocardial damage; protection from H2O2 cell death, % at 20 µM; 0.63% of 360,000 active; H9c2 cardiomyocytes, H2O2 injury protection, ATPLite, 2 h;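 active = compounds giving at least 50% protection of heart cells from peroxide-induced death in the single-dose screen, raw or plate-pattern-corrected value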;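 note: 0% = DMSO wells with peroxide and 100% = DMSO wells without peroxide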
Gli-Sufu block = Gli-Sufu pathway antagonism | Sufu-KO-LIGHT fibroblasts, Gli luciferase reporter luminescence | inhibition, % at 5 µM | 0.74% of 340,000 active;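 active = inhibition above about 55%, limit read from the data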;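 note: 0% = DMSO-treated cells and 100% = wells with medium but no cells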
* hit, by the source's call; . = no result given.

SMILES	SMARCA2 act	NR2F2 inh	GalR3 antag	GAA850 FXN act	Cardio protect	Gli-Sufu block
O=C1C=CC2(O[C@H](c3ccccc3)[C@@H](c3ccccc3)O2)[C@H](Sc2ccccc2O)C1	-12.5	86.6*	15.7*	-14.8	-17.9	22.9
COc1cc(-c2nnc(COC(=O)c3cc(C)nc4ccc(C)cc34)o2)cc(OC)c1OC	0.4	9.0	0.0	0.3	70.8*	10.8
CCC(C)N(C(=O)COC(=O)CCc1c[nH]c2ccccc12)C1CCS(=O)(=O)C1 (stereo not drawn)	-1.9	-2.5	-2.5	1.3	-8.3	-24.6
CC(C)(C)N1C(=O)[C@H]2[C@@H](c3ccc(Br)cc3)N3C(=O)N(c4ccccc4)C(=O)[C@@]3(C)[C@H]2C1=O	0.3	3.4	-3.8	12.0*	3.0	-3.1
COc1ccccc1C(=O)Nc1nc(-c2ccc3c(c2)OCCO3)cs1	-3.9	-9.6	0.2	0.6	64.5*	-3.9
O=c1cc(-c2ccc(O)c(O)c2)oc2cc(O)cc(O)c12	4.3	-25.8	-1.0	11.2*	61.9*	5.4
COc1ccc(-c2cc(-c3ccc(O)cc3)nc(N)c2C#N)cc1OC	-1.5	-33.4	-0.4	3.0	56.1*	1.5
Cc1ccnc2c1ccc1cccnc12	4.0	-3.2	-4.2	-9.8	33.6	92.3*
COc1ccc(CCNc2nc(-c3cccnc3)nc3ccccc23)cc1OC	2.3	17.2	-7.7	-7.2	50.7*	-6.2
CCN=C1S/C(=C\c2ccc(-c3cccc(C(=O)O)c3)o2)C(=O)N1CC	.	.	.	8.4*	-1.2	-125.5
COc1ccc(OC)c2c1cc(C(=O)N[C@@H](Cc1ccccc1)C(=O)O)n2C	-1.9	12.1	-7.5	0.8	0.1	17.6
CCN(CC)C(=O)c1ccc(-c2nnc(Nc3ccc(O)cc3)c3ccccc23)cc1	-2.8	-15.0	-4.4	-0.8	58.8*	0.8
Cc1ccccc1OCCC(=O)Nc1ccccc1C(=O)N1CCCCC1	-2.4	4.6	-5.4	0.7	-4.1	-0.4
CC(C)Cn1c([N+](=O)[O-])nc2c1c(=O)[nH]c(=O)n2C	3.1	5.0	-6.3	-6.0	4.1	6.1
O=C1CN(C(=O)CN2CCN(S(=O)(=O)c3ccccc3)CC2)c2ccccc2N1	-2.8	11.9	-2.5	-0.5	-2.4	.
Cc1cccc(C(=O)Nc2ccc(C(=O)/C=C/c3cccnc3)cc2)c1	1.6	-21.0	-1.9	14.6*	-20.5	8.8
CCOC(=O)c1c(NC(=O)c2ccco2)sc2c1CCCC2	-0.2	-0.1	-5.7	-2.1	-3.8	7.1
O=C1/C(=C/c2ccc(O)c(O)c2)SC(=S)N1Nc1ccccc1	.	.	.	7.8*	20.3	2.9
COc1ccc(/C=C2/SC(=S)N(CCCC(=O)Nc3ccc(O)cc3)C2=O)cc1	-4.8	19.9	1.4	-13.4	-6.5	56.7*
COc1cc(C2c3c(oc4ccccc4c3=O)C(=O)N2c2ccc(C)cn2)ccc1O (stereo not drawn)	-1.0	-5.8	2.8	0.4	63.4*	-4.3
COc1ccc(NC(=O)Nc2cccc(C(F)(F)F)c2)cn1	-2.8	-2.4	-7.4	0.2	-15.5	-14.6
C/C(=N\OCC(=O)N/N=C/c1ccc(C)cc1O)c1cccs1	0.1	-0.2	-6.5	0.8	63.8*	-4.5
COc1cc(OC)cc(C(=O)NC(C)CNc2ccc(Cl)cc2[N+](=O)[O-])c1 (stereo not drawn)	-3.2	0.9	-5.3	0.2	-3.6	1.2
Cc1cc(C(=O)CN2C(=O)c3ccccc3S2(=O)=O)c(C)n1-c1ccccc1	-4.9	35.1	-2.9	-10.3	-28.2	14.8
Cc1ccc(S(=O)(=O)N2CCSCCSCCSCCSCC2)cc1	-1.2	-1.2	-3.1	0.0	1.6	5.8
SMILES	SMARCA2 act	NR2F2 inh	GalR3 antag	GAA850 FXN act	Cardio protect	Gli-Sufu block
CCCN1CCN(C(=O)CCc2nnc3ccc(N4CCN(c5cccc(OC)c5)CC4)nn23)CC1	3.0	14.7	3.0	0.8	55.2*	8.4
O=S1(=O)c2c(cccc2N2CC[C@@H](O)C2)O[C@@H]2CCN1C2	0.4	-13.3	.	.	.	.
COc1ccc(S(=O)(=O)N(C)CC(=O)NCc2ccc3c(c2)OCO3)cc1	-0.1	0.9	-7.4	1.1	-5.1	-0.5
Cc1ccc(NC(=O)c2c3c(nc4ccccc24)CCC3)cc1S(=O)(=O)N(C)C	-4.2	23.6	1.9	-6.7	0.1	3.5
CCCCOCCCNC(=O)C[C@H]1C[C@@]2(C(=O)OC)C(=C[C@H](C(C)C)O[C@@H]2C2CC2)N(CCc2ccc(OC)c(OC)c2)C1=O	-1.6	1.9	.	.	.	.
C=CCOn1c(=O)c(-c2cc3ccccc3o2)[n+]([O-])c2ccccc21	7.9*	-64.5	-3.2	4.2	10.1	-40.1
CN1C2CCCC1CC(NC(=O)c1nn(C)c3ccccc13)C2 (stereo not drawn)	-4.6	9.4	.	.	.	.
NS(=O)(=O)c1ccc(CCNC(=O)COC(=O)CN2C(=O)C3CCCCC3C2=O)cc1 (stereo not drawn)	4.1	0.6	-2.8	0.7	0.7	9.4
O=C(NN1C(=O)/C(=C/c2ccc(O)c(O)c2)SC1=S)c1ccccc1	-2.7	20.6	-10.9	2.7	65.0*	0.2
Cc1ccc(-c2csc3nc[nH]c(=S)c23)cc1C	0.5	7.0	-9.7	2.4	79.8*	-4.0
COC(=O)[C@@]12C[C@@H](CC(=O)NCCCCc3ccccc3)C(=O)N(Cc3ccco3)C1=CCC(C)(C)C2	-0.9	8.5	-7.8	.	.	.
Cn1c(=NC(=O)CS(=O)(=O)c2ccccc2)sc2ccccc21	1.7	-4.8	-3.9	2.2	-3.8	-37.4
O=C(Nc1ccc(Cl)cc1)N1CCN(c2ccc3nnc(-c4ccc(F)cc4)n3n2)CC1	-0.5	15.1	-6.0	3.4	53.1*	26.5
CS(=O)(=O)N1N=C(c2ccc(Br)cc2)CC1c1ccc2c(c1)OCO2 (stereo not drawn)	.	.	.	11.7*	-9.9	-87.5
CN(C)C(=O)CSc1nc2ccccc2c(=O)[nH]1	-0.1	5.1	-1.1	1.1	80.7*	3.4
Cc1ccc(Cc2c(-c3ccc(Cl)cc3)nc3cc(C)ccn23)cc1	7.8*	-59.7	-7.4	5.9	-16.9	.
COc1ccc(OC)c(NC(=O)COC(=O)c2c3c(nc4ccccc24)CCCC3)c1	-5.5	8.5	-5.1	-10.1	56.4*	2.5
O=C(NCc1ccccc1Cl)C1CCC(CNS(=O)(=O)c2cccc3cccnc23)CC1 (stereo not drawn)	-3.8	17.9	.	.	.	.
CC(=O)Cc1cc(O)c2ccccc2c1OC(=O)c1ccccc1	-0.8	-5.5	-2.1	0.1	-16.0	16.8
COc1cccc(C#CC2=CC(=O)C[C@H](c3ccc(F)cc3)C2)c1	-0.1	4.2	-3.0	-0.3	-23.6	.
OCC[C@@H]1C[C@H](O)[C@@H](O)[C@@]2(OCCc3cc(C(F)(F)F)ccc32)O1	-4.1	-4.5	-6.8	.	.	.
O=C1CSC(=S)N1N=Cc1c(O)ccc2ccccc12	-1.7	-1.0	-2.6	-0.8	56.3*	-8.5
O=C(C=Cc1ccccc1)c1cccs1	1.4	-7.0	-5.1	4.2	-1.9	-7.5
